Screening data deposited in PubChem by National Center for Advancing Translational Sciences (NCATS).
In the library only some 11% were active in any assay of this set; here they are far more common.
L3MBTL1 inh – inhibitors of human L3MBTL1; Q9Y468; AlphaScreen L3MBTL1–H3K9me1 peptide binding; AID 485360; hit rate 0.66% among 230,000; Potency, µM (highest dose often 57.1 µM), for inactives: at the top dose activity, negative = inhibition, usual class: inhibitors; also: potency is read from the fitted curve at half-maximal effect; % is scaled to controls: 0 for no effect and ±100 for the full control effect; nearly all actives have a fitted effect of over 60% in size
Target sequence (Q9Y468 whole entry, looked up): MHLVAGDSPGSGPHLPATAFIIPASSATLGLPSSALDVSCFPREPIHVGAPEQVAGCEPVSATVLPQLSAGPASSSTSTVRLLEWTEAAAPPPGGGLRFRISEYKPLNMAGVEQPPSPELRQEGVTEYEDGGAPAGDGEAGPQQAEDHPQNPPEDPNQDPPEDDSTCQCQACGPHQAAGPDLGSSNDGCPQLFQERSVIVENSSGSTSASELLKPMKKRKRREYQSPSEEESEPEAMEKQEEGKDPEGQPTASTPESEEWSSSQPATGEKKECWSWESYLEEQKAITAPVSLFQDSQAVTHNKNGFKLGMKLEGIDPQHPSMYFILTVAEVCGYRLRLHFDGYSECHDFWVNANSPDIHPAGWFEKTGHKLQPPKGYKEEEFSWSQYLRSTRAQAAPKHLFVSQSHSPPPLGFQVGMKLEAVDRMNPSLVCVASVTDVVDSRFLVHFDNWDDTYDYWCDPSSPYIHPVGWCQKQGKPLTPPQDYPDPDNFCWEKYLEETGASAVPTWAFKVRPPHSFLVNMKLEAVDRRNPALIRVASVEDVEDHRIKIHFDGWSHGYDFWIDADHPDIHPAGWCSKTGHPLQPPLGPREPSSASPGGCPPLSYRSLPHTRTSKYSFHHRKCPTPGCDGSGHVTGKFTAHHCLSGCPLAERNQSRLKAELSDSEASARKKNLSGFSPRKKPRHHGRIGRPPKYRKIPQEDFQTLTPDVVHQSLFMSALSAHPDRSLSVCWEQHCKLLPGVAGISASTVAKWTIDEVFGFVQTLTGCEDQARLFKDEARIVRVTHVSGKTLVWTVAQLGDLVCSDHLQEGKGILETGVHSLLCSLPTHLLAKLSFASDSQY
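L3MBTL1 (50 nM) pre-complexed 30 min with biotinylated H3(1-15)K9me1 peptide (75 nM), then compounds added for 30 min at room temperature; AlphaScreen streptavidin donor/nickel chelate acceptor beads (10 ug/mL final) read after 30 min dark incubation.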
G9a inh-1 – G9a (human) methyltransferase inhibition. Q96KQ7. G9a H3K9 monomethylation, AlphaScreen, 2 h. Potency, µM (highest dose often 102 µM), for the others: at the top dose activity, negative = inhibition, usual class: inhibitors. hit rate 8.8% among 350,000; also: potency is read from the fitted curve at half-maximal effect; % is scaled to controls: 0 for no effect and ±100 for the full control effect; nearly all actives have a fitted effect of over 75% in size
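Using a bead-based AlphaScreen, monomethylated H3K9 product from 2 h room-temperature reactions (G9a 20 nM, peptide 500 nM, SAM 20 uM) was detected with 0.5 ug/mL rabbit anti-H3K9me1 antibody.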
HP1b chromo inh – HP1-beta chromodomain-methylated histone interaction inhibition. hit rate 0.56% among 390,000. P83916. AID 540317. Potency, µM (series often up to 114 µM), without a hit: at the highest dose activity change, negative = inhibition, hits mostly inhibitors. AlphaScreen HP1-beta / biotin-H3K9me3 peptide binding; also: potency is read from the fitted curve at half-maximal effect; nearly all actives have a fitted effect of over 70% in size
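Compound inhibition of the preformed complex between 50 nM HP1-beta and 50 nM biotinylated H3K9me3 peptide was read by AlphaScreen. Buffer was PBS pH 7.4 with 0.01% Tween-20. Incubations ran 30 min at room temperature, with 10 ug/mL donor/acceptor beads.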
BAZ2B block – blocks human BAZ2B | Q9UIF8 | AlphaScreen BAZ2B-H3K14Ac peptide displacement | Potency, µM (doses to about 114 µM), for the others: top-dose activity change, negative = inhibition, hits mostly inhibitors | hit rate 4.4% among 360,000; also: potency is read from the fitted curve at half-maximal effect; % is scaled to controls: 0 for no effect and ±100 for the full control effect; nearly all actives have a fitted effect of over 60% in size
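BAZ2B 50 nM plus b-H3(5-23)K14Ac 50 nM, PBS pH 7.4/0.01% Tween-20, 30 min RT; compound added (max 110 uM), 30 min RT; streptavidin donor/Ni-chelate acceptor beads 10 ug/mL final, 20 min dark; AlphaScreen read.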
JMJD2A Tudor – JMJD2A Tudor domain (human) inhibition; hit rate 4.4% among 390,000; Potency, µM (top dose mostly 114 µM), for the others: at the highest dose activity change, negative = inhibition, hits mostly inhibitors; AlphaScreen JMJD2A-Tudor / H3K4me3 peptide binding; O75164; also: potency is read from the fitted curve at half-maximal effect; % is scaled to controls: 0 for no effect and ±100 for the full control effect; nearly all actives have a fitted effect of over 50% in size
JMJD2E inh-1 – JMJD2E demethylase inhibition by 8HQ compounds. hit rate 89% among 130. shares compounds with BAZ2B block. Potency, µM (titrated, usually from 57 µM), without a hit: at the top dose activity, negative = inhibition, actives largely listed as inhibitors. JMJD2E demethylase, FDH-coupled NADH fluorescence. AID 493212
JMJD2E inh-2 – JMJD2E (human) demethylase inhibition, confirmation; Potency, µM (doses to about 56.8 µM), for the others: at the top dose activity change, negative = inhibition, most hits filed as inhibitors; Recombinant JMJD2E, FDH-coupled NADH fluorescence (FDH is formaldehyde dehydrogenase); shares compounds with JMJD2A Tudor; hit rate 93% among 140
FDH inh – counter-screen for JMJD2E inhibitors: Pseudomonas putida formaldehyde dehydrogenase. shares compounds with JMJD2A Tudor. FDH enzyme assay, NADH fluorescence kinetic. Potency, µM (titrated, usually from 56.7 µM), without a hit: at the top dose activity, negative = inhibition, actives largely listed as inhibitors. hit rate 10% among 140. AID 2680
JMJD2E MS inh – inhibitors of human JMJD2E demethylase; shares compounds with JMJD2A Tudor; Potency, µM, usual class: inhibitors; AID 2688; recombinant JMJD2E demethylation, MALDI-TOF-MS; hit rate 90% among 45;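 active = compounds whose IC50 for blocking JMJD2E demethylation is below 100 µM; inconclusive = dose dependent effect but IC50 above 100 µM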
G9a inh-2 – inhibits human G9a histone lysine methyltransferase, hit confirmation; shares compounds with JMJD2A Tudor; G9a H3K9 monomethylation, AlphaScreen, 2 h; Potency, µM, most hits filed as inhibitors; hit rate 89% among 370; AID 588344; also: potency is read from the fitted curve at half-maximal effect; nearly all actives have a fitted effect of over 65% in size
RGS4 confirm – inhibits human RGS4, hit validation. shares compounds with JMJD2A Tudor. RGS4 GAP activity, Transcreener GDP fluorescence polarization. Potency, µM, actives largely listed as inhibitors. hit rate 80% among 25
The depositor's hits bear a star; ? = inconclusive; / = not tested or not shown; [ ] = another dose, or the depositor's remark. Unless noted, calls follow the shape of the dose curve; as a rule, active = well fitted curve in the direction sought with a large enough effect; inconclusive = small, poorly fitted or top-dose-only effect, or another doubt; inactive = no such curve, though single readings can be large; an effect the other way counts as inactive or inconclusive.

SMILES	L3MBTL1 inh	G9a inh-1	HP1b chromo inh	BAZ2B block	JMJD2A Tudor	JMJD2E inh-1	JMJD2E inh-2	FDH inh	others
CCn1c(C(=O)Nc2ccc(C)cc2C)cc2sc(Cl)cc21	/	13%[59 µM]	59%	5%	4%	/	/	/
Oc1c(CN2CCCCC2)cc(COCc2ccccc2)c2cccnc12	13µM*	?	19%	6.3µM*	20µM*	4µM*	4µM*	-27%
Oc1ccc(CNc2ccccc2C(F)(F)F)c2cccnc12	/	/	/	/	56µM*	4µM*	13µM*	-18%	JMJD2E MS inh=11*
CCc1ccc(OC(C)c2nc(-c3ccc(-n4cccc4)cc3)no2)cc1 (configuration not stated)	/	10%[59 µM]	50%	18%	13%	/	/	/
CCOC(=O)c1c(C)oc(NC(=O)CCl)c1C(=O)OCC	/	7%	23%	?	-20%	/	/	/
Oc1ccc(CNc2cccc(F)c2F)c2cccnc12	25µM*	1.1µM*	/	40µM*	/	2.5µM*	2.5µM*	-9%
CCOC(=O)CC1c2cc(OCC)c(OCC)cc2CCN1C(=O)Nc1cccc(Cl)c1 (configuration not stated)	/	-12%[59 µM]	32%	?	-19%	/	/	/
Oc1ccc(CNc2ccc(C(F)(F)F)cc2Cl)c2cccnc12	?	1.8µM*	/	79µM*	/	11µM*	11µM*	-9%
CC(=O)Nc1ccc(S(=O)(=O)Oc2ccc(C(=S)N3CCCCC3)cc2)cc1	-7%	?	?	?	?	/	/	/
CC1CCc2c(sc3nnn(CC(=O)Nc4ccccc4Cl)c(=O)c23)C1 (configuration not stated)	/	0%[59 µM]	38%	-12%	-15%	/	/	/
Cc1cccc(NC(=O)C2SC(=Nc3c(C)cccc3C)C(C(=O)N3CCOCC3)=C2N)c1 (configuration not stated)	1%	1.6µM*	-23%	-8%	?	/	/	/	G9a inh-2=16*
COc1ccc(NC(=O)CC2Sc3ncnn3C2=O)cc1 (configuration not stated)	11%	1.4µM*	2%	4%	?	/	3.2µM*	0.28µM*	G9a inh-2=0.63*
CC(/C=N/N1C(=O)CSC1=S)=C\c1ccccc1	10%	?	-2%	?	-33%	/	/	/
Oc1ccc(CNc2ccccc2Cl)c2cccnc12	/	/	/	/	56µM*	2.5µM*	2.5µM*	-9%	JMJD2E MS inh=27*
O=C(NCc1ccccc1Br)C1CCCN(C(=O)N2CCOc3ccccc32)C1 (configuration not stated)	/	-22%[59 µM]	24%	-1%	-5%	/	/	/
Cc1ccc2c(c1)c1c(n2CC(O)Cn2nc(C)c(Br)c2C)C(=O)CCC1 (configuration not stated)	10%[11.4 µM]	7%[59 µM]	10%	7%	-3%	/	/	/
Clc1cccc(Cl)c1CNc1ccc(N2CCCC2)cc1	?	1.8µM*	18µM*	20µM*	18µM*	/	/	/	G9a inh-2=4*;RGS4 confirm=9.5*
CCOC(=O)c1ccc(NC(=O)CC2Sc3ncnn3C2=O)cc1 (configuration not stated)	-6%	2.2µM*	?	-12%	7.9µM*	/	2µM*	0.16µM*	G9a inh-2=0.56*
O=C(NCCN1CCOCC1)NC1(C(F)(F)F)Oc2ccccc2O1	11%	?	47%	9%	-2%	/	/	/	G9a inh-2=?
O=C(CC1Sc2ncnn2C1=O)Nc1ccc(Cl)cc1 (configuration not stated)	-4%	2.5µM*	-19%	-33%	?	/	2µM*	0.25µM*	G9a inh-2=?
O=C1CC(c2ccccc2)Cc2[nH]c(=O)c(-c3nc(-c4ccc(F)cc4)cs3)cc21 (configuration not stated)	/	0.63µM*	31%	13µM*	22µM*	/	/	/	G9a inh-2=2.5*
O=C(c1ccc(-c2cc(O)c3ncccc3c2)cc1)N1CCNCC1	25µM*	-30%[12.7 µM]	27%	7.9µM*	20µM*	16µM*	16µM*	0%
CCCCCCCCCCCCCCC[C@@H](O)[C@H](CO)NC(C)=O	/	17%[59 µM]	/	/	/	/	/	/
CCOC(=O)C1(CC)NC(c2ccc(OC)cc2OC)C2C(=O)N(C)C(=O)C21 (configuration not stated)	12%	11%	11%	-6%	-5%	/	/	/
O=C1C(=O)N(CCCn2ccnc2)C(c2cccnc2)/C1=C(/O)c1ccc(F)cc1 (configuration not stated)	6%	-8%[59 µM]	18%	?	?	/	/	/
SMILES	L3MBTL1 inh	G9a inh-1	HP1b chromo inh	BAZ2B block	JMJD2A Tudor	JMJD2E inh-1	JMJD2E inh-2	FDH inh	others
CCOc1cc(CNc2ccccc2SC)ccc1O	/	?	/	56µM*	/	/	/	/	G9a inh-2=8*
C=C1C(c2ccc(C)cc2)=CCc2cc(C)cc(C)c21	/	29%[59 µM]	/	/	/	/	/	/
COc1ccccc1NS(=O)(=O)c1cc(NC(=O)c2ccccc2C)ccc1N1CCOCC1	/	/	9%	/	-15%	/	/	/
CCN(CC)C(=O)[C@H]1C[C@H](CC(=O)NCCN2CCOCC2)C(=O)N2CCc3c([nH]c4cc(-c5ccco5)ccc34)[C@]12C	-4%	/	-1%	/	-34%	/	/	/
CCOC(=O)C1CCCN(C(=O)c2cccc(N3C(=O)c4ccccc4C3=O)c2)C1 (configuration not stated)	8%	22%[12.7 µM]	32%	-3%	-15%	/	/	/
Oc1ccc(CNc2ccccn2)c2cccnc12	/	/	/	/	40µM*	7.9µM*	11µM*	-18%	JMJD2E MS inh=33*
CN(C)C1CCN(Cc2cc(COCc3ccccc3)c3cccnc3c2O)C1 (configuration not stated)	10µM*	-38%[12.7 µM]	26%	10µM*	32µM*	11µM*	7.9µM*	-18%
CCOc1ccc(NC(=O)c2c(NC(=O)c3ccccc3Br)sc3c2CCC(C)C3)cc1 (configuration not stated)	/	27%[59 µM]	-20%	0%	-30%	/	/	/
Oc1ccc(CNc2ccccc2F)c2cccnc12	8.9µM*	1µM*	1.4µM*	14µM*	79µM*	5.8µM*	1.4µM*	-18%
COc1cccc(CNC(=O)c2ccc(C)c(S(=O)(=O)N3CCCCC3)c2)c1	9%	12%[0.501 µM]	28%	-3%	-7%	/	/	/
CN(C)S(=O)(=O)c1cccc(COc2ncnc3c(Cl)cc(Cl)cc23)c1	/	0%	3%	0%	-14%	/	/	/
